High-throughput results: PubChem, National Center for Advancing Translational Sciences (NCATS)
Rows were chosen to be rich in hits. Some 7.9% of all compounds tested hit in one or more screens of this group.
MARV entry inh: qHTS for inhibitors of binding or entry into cells for Marburg Virus | Marburg virus pseudotyped entry inhibition, cell reporter | Potency, µM (series often up to 37.8 µM), hits mostly inhibitors | hit rate 1.8% among 300,000; calls by dose curve; tested in HEK293 cells
FMDV antiviral: High Throughput Screening for Foot and Mouth Disease Virus Antivirals; hit rate 1.2% among 410,000; FMDV antiviral cell-based qHTS; Potency, µM (top dose mostly 57.9 µM), actives largely listed as inhibitors; calls by dose curve; tested in HEK293T cells; note: read-out not given here; nearly all actives have a fitted effect of over 45% in size
HCV inh: qHTS Assay for Inhibitors of Hepatitis C Virus (HCV) | Huh7.5.1 HCVcc-Cre infection, luciferase reporter, 44 h | hit rate 3.4% among 340,000 | AID 651820, 2012 | Potency, µM (titrated, usually from 41.8 µM), hits mostly inhibitors; active = well fitted inhibition curve with a large enough effect; inconclusive = small, poorly fitted or top-dose-only effect, or another doubt; inactive = no such curve, though single readings can be large or run the other way
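1,000 cells/well; 4 h culture; + compound; + HCVcc-Cre (~0.5 moi); 44 h; luciferase substrate, RT 15 min; read 15 sec.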
HCMV antiviral: qHTS Assay for inhibitors of the human cytomegalovirus (HCMV); HFF cells, HCMV-luciferase reporter, 72 h; hits give low values; activity change, negative = inhibition, % at 57.5 µM; hit rate 4.5% among 410,000; in the data active = activity change below about -60%; inconclusive = no clear call, values can overlap the other calls; inactive = above about -39%
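Cell-based, HFFs, 1000 cells/well, 16 h 37C; cpds in DMSO + HCMV-luc, MOI 1 PFU/cell; 72 h 37C; OneGlo luminescence after 5 min RT; norm. to buffer vs Salinomycin 10uM.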
Lassa entry inh: qHTS for Inhibitors of binding or entry into cells for Lassa Virus; Lassa virus pseudotype entry inhibition, cell reporter; Potency, µM (highest dose often 37.9 µM), actives largely listed as inhibitors; hit rate 1.2% among 300,000; calls by dose curve; tested in HEK293 cells; note: nearly all actives have a fitted effect of over 50% in size
Numbers stand for hits; ! = repeats disagree.

Results for CC(C)CC1C(=O)N(Cc2cn(CC3CCCCC3)nn2)CCS(=O)(=O)N1Cc1ccc(-c2ccncc2)cc1 (stereo not drawn) ?
FMDV antiviral: inactive; HCMV antiviral: inactive; Lassa entry inh: 14µM

How did Cc1csc2c(N3CCN(C(=O)Nc4ccccc4)CC3)ncnc12 do in these assays?
MARV entry inh: inconclusive; FMDV antiviral: 22.4µM; HCV inh: inconclusive; HCMV antiviral: inconclusive; Lassa entry inh: inactive

Results for CN(Cc1ccon1)C(=O)c1cnn(-c2nccc(-c3ccc4c(c3)OCO4)n2)c1C1CC1 ?
FMDV antiviral: inactive

Results for CCCN1CCN(CCCNC(=O)c2cc3c(s2)-c2c(C)cccc2OC3)CC1 ?
MARV entry inh: inconclusive; FMDV antiviral: inactive; HCV inh: 2.5µM; HCMV antiviral: -70!

Results for CN(CC(=O)Nc1cccc(F)c1)CC(=O)Nc1ccccc1[N+](=O)[O-] ?
MARV entry inh: inactive; FMDV antiviral: inconclusive; HCV inh: inconclusive; HCMV antiviral: -87; Lassa entry inh: inactive

What do the screens show for `CCOc1ccc(NC(=O)CCc2c(C)nc3cc(-c4ccc(Cl)cc4)nn3c2C)cc1`?
MARV entry inh: inactive; FMDV antiviral: inconclusive; HCMV antiviral: inactive; Lassa entry inh: inconclusive

How did Cc1ccc(Nc2nnc(SCC(=O)Nc3cccc(S(=O)(=O)N4CCCCC4)c3)s2)cc1 do in these assays?
MARV entry inh: inconclusive; FMDV antiviral: inactive; HCV inh: inconclusive; HCMV antiviral: inconclusive; Lassa entry inh: inconclusive

How did Cc1ccc(CN2C(=O)c3ccccc3Sc3ccc(C(=O)N4CCOCC4)cc32)cc1 do in these assays?
FMDV antiviral: inactive; HCMV antiviral: inactive; Lassa entry inh: inactive

What do the screens show for `Cc1nc(-n2ncc(C#N)c2N)c2c3c(sc2n1)CCC3`?
MARV entry inh: inactive; FMDV antiviral: inactive; HCV inh: inconclusive; HCMV antiviral: inactive; Lassa entry inh: inactive

Results for COC(=O)C(C)Sc1ncnc2c1c(-c1ccccc1)cn2-c1ccc(F)cc1 (stereo not drawn) ?
MARV entry inh: inconclusive; FMDV antiviral: inactive; HCMV antiviral: inactive; Lassa entry inh: inactive

How did CCc1nc2ccc(C(=O)Nc3ccc(OC)c(OC)c3)cn2c1N(C)Cc1cccs1 do in these assays?
FMDV antiviral: inactive; HCMV antiviral: -79

How did Cn1c(=O)c2c(ncn2Cc2ccc(Cl)cc2)n(C)c1=O do in these assays?
MARV entry inh: inconclusive; FMDV antiviral: inconclusive; HCV inh: inconclusive; HCMV antiviral: inactive; Lassa entry inh: inconclusive

What do the screens show for `Cn1c(=O)n(C)c2cc([N+](=O)[O-])c(N3CCN(S(=O)(=O)c4ccc(C(C)(C)C)cc4)CC3)cc21`?
MARV entry inh: inconclusive; HCV inh: 14.1µM; HCMV antiviral: -94.4; Lassa entry inh: inconclusive

Results for COC(=O)CN1C(=O)C(C)(C)c2cc(S(=O)(=O)NCc3ccc(Cl)cc3)ccc21 ?
FMDV antiviral: inactive; HCMV antiviral: inactive; Lassa entry inh: inactive

Results for O=C(NCC(c1cccs1)N1CCOCC1)c1cn(-c2ccccc2)nc1-c1ccc(Cl)cc1 (stereo not drawn) ?
MARV entry inh: 10µM; FMDV antiviral: inactive; HCV inh: inconclusive; Lassa entry inh: inactive

How did CCOc1ccc(C(c2c(O)cc(C)n(Cc3ccco3)c2=O)N2CCN(c3ccccc3)CC2)cc1 (stereo not drawn) do in these assays?
FMDV antiviral: inconclusive; HCMV antiviral: inactive; Lassa entry inh: inactive

Results for COc1cccc2nc3c(C(=O)NCCN(C)C)cccc3cc12 ?
MARV entry inh: 7.1µM; FMDV antiviral: inactive; HCV inh: inconclusive; HCMV antiviral: -101; Lassa entry inh: inconclusive

How did COc1ccc(-c2sc(NC(C)=O)nc2-c2ccccc2)cc1 do in these assays?
MARV entry inh: inactive; FMDV antiviral: inactive; HCV inh: inconclusive; HCMV antiviral: inactive; Lassa entry inh: inactive

Results for COc1cn(CC(=O)Nc2ccc(C)cc2)c(CN2CCCCC2)cc1=O ?
FMDV antiviral: inactive; HCMV antiviral: inactive; Lassa entry inh: inactive

How did COc1ccc2nc(S(=O)Cc3ncc(C)c(OC)c3C)[nH]c2c1 (stereo not drawn) do in these assays?
MARV entry inh: inactive; FMDV antiviral: inactive; HCV inh: 2.2µM!; HCMV antiviral: inactive; Lassa entry inh: inactive

How did Fc1ccc(Cn2c(-c3cccc(Br)c3)nc3ccccc32)cc1 do in these assays?
FMDV antiviral: inactive; HCMV antiviral: inactive; Lassa entry inh: inactive

What do the screens show for `Cc1nnc(SCc2cc(=O)n3c(C)cccc3n2)s1`?
FMDV antiviral: inactive; HCMV antiviral: inactive; Lassa entry inh: inactive

What do the screens show for `COc1cccc(CN2CCc3nnc(CCc4ccccc4)n3CC2)c1OC`?
FMDV antiviral: inactive

What do the screens show for `CCOC(=O)c1cc2c(=O)n3ccccc3nc2n(C)c1=NC(=O)c1c(-c2ccccc2Cl)noc1C`?
MARV entry inh: inconclusive; FMDV antiviral: inactive; HCMV antiviral: inactive; Lassa entry inh: inactive
